# According to publication PMC5540273 (PLoS ONE, 2017):
# Values joined by “and” are separate entries in the source; they are usually repeats but may differ in a detail not shown here. Identical values can stand only once. Like-named read-outs stand apart in the source and are kept apart here.
# Key:
# PIKFYVE = details: concentration: 1 μM, replicates: in singlicate; n = 1
# PIM1 = details: concentration: 1 μM, replicates: in singlicate, n = 1
# PIM2 = details: concentration: 1 μM, replicates: in singlicate; n = 1
# PIM3 = details: concentration: 1 μM, replicates: in singlicate, n = 1
# PIP5K1A = details: concentration: 1 μM, replicates: in singlicate, n = 1
# PIP5K1C = details: concentration: 1 μM, replicates: in singlicate, n = 1
# PIP5K2B = details: concentration: 1 μM, replicates: in singlicate, n = 1
# PIP5K2C = system: T1, PIP5K2C; details: concentration: 1 μM, replicates: in singlicate, n = 1
# T1 construct: gene PIP4K2C
# PKAC-alpha = system: T2, PKAC-alpha; details: concentration: 1 μM, replicates: in singlicate, n = 1
# T2 construct: gene PRKACA
# PKAC-beta = system: T3, PKAC-beta; details: concentration: 1 μM, replicates: in singlicate, n = 1
# T3 construct: gene PRKACB
# PKMYT1 = details: concentration: 1 μM, replicates: in singlicate, n = 1
# PKN1 = details: concentration: 1 μM, replicates: in singlicate, n = 1
# PKN2 = details: concentration: 1 μM, replicates: in singlicate, n = 1
# PLK1 = details: concentration: 1 μM, replicates: in singlicate, n = 1
# PLK2 = details: concentration: 1 μM, replicates: in singlicate, n = 1
# PLK3 = details: concentration: 1 μM, replicates: in singlicate; n = 1
# PLK4 = details: concentration: 1 μM, replicates: in singlicate, n = 1
# PRKCD = details: concentration: 1 μM, replicates: in singlicate, n = 1
# PRKCE = details: concentration: 1 μM, replicates: in singlicate, n = 1
# PRKCH = details: concentration: 1 μM, replicates: in singlicate, n = 1
# 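Further: KINOMEscan kinase panel screen.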
compound,measurement,setting,value
O=C(NCCCN1CCOCC1)c1cccc(Nc2nccc(Nc3ccc(Oc4ccccc4)cc3)n2)c1 [GW663929],%Inh,PIKFYVE,37%
same,%Inh,PIM1,22%
same,%Inh,PIM2,0%
same,%Inh,PIM3,4%
same,%Inh,PIP5K1A,18%
same,%Inh,PIP5K1C,0%
same,%Inh,PIP5K2B,0%
same,%Inh,PIP5K2C,83%
same,%Inh,PKAC-alpha,4%
same,%Inh,PKAC-beta,0%
same,%Inh,PKMYT1,0%
same,%Inh,PKN1,16%
same,%Inh,PKN2,0%
same,%Inh,PLK1,0%
same,%Inh,PLK2,0%
same,%Inh,PLK3,4%
same,%Inh,PLK4,17%
same,%Inh,PRKCD,0%
same,%Inh,PRKCE,4%
same,%Inh,PRKCH,0%
Cl.Oc1cccc(Nc2ccnc3cc(-c4ccncc4)ccc23)c1 [GW494601],%Inh,PIKFYVE,44%
same,%Inh,PIM1,28%
same,%Inh,PIM2,0%
same,%Inh,PIM3,0%
same,%Inh,PIP5K1A,35%
same,%Inh,PIP5K1C,75%
same,%Inh,PIP5K2B,9%
same,%Inh,PIP5K2C,85%
same,%Inh,PKAC-alpha,0%
same,%Inh,PKAC-beta,0%
same,%Inh,PKMYT1,63%
same,%Inh,PKN1,0%
same,%Inh,PKN2,0%
same,%Inh,PLK1,30%
same,%Inh,PLK2,0%
same,%Inh,PLK3,0%
same,%Inh,PLK4,25%
same,%Inh,PRKCD,0%
same,%Inh,PRKCE,7%
same,%Inh,PRKCH,0%
CNc1ncnc2[nH]ncc12 [SKF-18355],%Inh,PIKFYVE,11%
same,%Inh,PIM1,0%
same,%Inh,PIM2,8%
same,%Inh,PIM3,0%
same,%Inh,PIP5K1A,22%
same,%Inh,PIP5K1C,0%
same,%Inh,PIP5K2B,0%
same,%Inh,PIP5K2C,0%
same,%Inh,PKAC-alpha,31%
same,%Inh,PKAC-beta,16%
same,%Inh,PKMYT1,1%
same,%Inh,PKN1,0%
same,%Inh,PKN2,2%
same,%Inh,PLK1,31%
same,%Inh,PLK2,12%
same,%Inh,PLK3,23%
same,%Inh,PLK4,6%
same,%Inh,PRKCD,0%
same,%Inh,PRKCE,12%
same,%Inh,PRKCH,0%
Fc1ccc(-c2ncn(CCCN3CCOCC3)c2-c2ccccn2)cc1 [SB-211742],%Inh,PIKFYVE,9%
same,%Inh,PIM1,0%
same,%Inh,PIM2,8%
same,%Inh,PIM3,0%
same,%Inh,PIP5K1A,22%
same,%Inh,PIP5K1C,47%
same,%Inh,PIP5K2B,0%
same,%Inh,PIP5K2C,27%
same,%Inh,PKAC-alpha,0%
same,%Inh,PKAC-beta,32%
same,%Inh,PKMYT1,0%
same,%Inh,PKN1,0%
same,%Inh,PKN2,9%
same,%Inh,PLK1,12%
same,%Inh,PLK2,0%
same,%Inh,PLK3,0%
same,%Inh,PLK4,0%
same,%Inh,PRKCD,28%
same,%Inh,PRKCE,0%
same,%Inh,PRKCH,0%
Cc1ccc(NC(=O)c2ccnc(N3CCN(C)CC3)c2)cc1-c1ccc(C(=O)NCC2CC2)cc1 [GW775604],%Inh,PIKFYVE,0%
same,%Inh,PIM1,0%
same,%Inh,PIM2,0%
same,%Inh,PIM3,4%
same,%Inh,PIP5K1A,0%
same,%Inh,PIP5K1C,0%
same,%Inh,PIP5K2B,0%
same,%Inh,PIP5K2C,0%
same,%Inh,PKAC-alpha,0%
same,%Inh,PKAC-beta,0%
same,%Inh,PKMYT1,9%
same,%Inh,PKN1,0%
same,%Inh,PKN2,0%
same,%Inh,PLK1,6%
same,%Inh,PLK2,7%
same,%Inh,PLK3,5%
same,%Inh,PLK4,0%
same,%Inh,PRKCD,0%
same,%Inh,PRKCE,0%
same,%Inh,PRKCH,0%
CC(C)(C)n1cnc2c(N)ncnc21 [SKF-97359],%Inh,PIKFYVE,51%
same,%Inh,PIM1,0%
same,%Inh,PIM2,0%
same,%Inh,PIM3,0%
same,%Inh,PIP5K1A,32%
same,%Inh,PIP5K1C,51%
same,%Inh,PIP5K2B,24%
same,%Inh,PIP5K2C,34%
same,%Inh,PKAC-alpha,0%
same,%Inh,PKAC-beta,20%
same,%Inh,PKMYT1,0%
same,%Inh,PKN1,0%
same,%Inh,PKN2,0%
same,%Inh,PLK1,0%
same,%Inh,PLK2,0%
same,%Inh,PLK3,0%
same,%Inh,PLK4,0%
same,%Inh,PRKCD,1%
same,%Inh,PRKCE,0%
same,%Inh,PRKCH,0%
C[C@@H](Oc1cc(-n2cnc3ccc(NC(=O)NC(C)(C)C)cc32)sc1C(N)=O)c1ccccc1Cl [GSK346294],%Inh,PIKFYVE,37%
same,%Inh,PIM1,17%
same,%Inh,PIM2,0%
same,%Inh,PIM3,0%
same,%Inh,PIP5K1A,35%
same,%Inh,PIP5K1C,48%
same,%Inh,PIP5K2B,10%
same,%Inh,PIP5K2C,42%
same,%Inh,PKAC-alpha,4%
same,%Inh,PKAC-beta,0%
same,%Inh,PKMYT1,5%
same,%Inh,PKN1,0%
same,%Inh,PKN2,0%
same,%Inh,PLK1,99.9%
same,%Inh,PLK2,96%
same,%Inh,PLK3,87%
same,%Inh,PLK4,0%
same,%Inh,PRKCD,5%
same,%Inh,PRKCE,19%
same,%Inh,PRKCH,21%
Nc1nccc(-c2c(-c3ccc(F)cc3)ncn2C2CCN(CC(F)(F)F)CC2)n1 [SB-236560],%Inh,PIKFYVE,59%
same,%Inh,PIM1,0%
same,%Inh,PIM2,0%
same,%Inh,PIM3,0%
same,%Inh,PIP5K1A,47%
same,%Inh,PIP5K1C,7%
same,%Inh,PIP5K2B,0%
same,%Inh,PIP5K2C,60%
same,%Inh,PKAC-alpha,0%
same,%Inh,PKAC-beta,11%
same,%Inh,PKMYT1,20%
same,%Inh,PKN1,0%
same,%Inh,PKN2,0%
same,%Inh,PLK1,0%
same,%Inh,PLK2,0%
same,%Inh,PLK3,0%
same,%Inh,PLK4,17%
same,%Inh,PRKCD,0%
same,%Inh,PRKCE,19%
same,%Inh,PRKCH,0%
NCCNS(=O)(=O)c1ccc(-c2ccnc3[nH]ccc23)cc1 [GSK977617],%Inh,PIKFYVE,0%
same,%Inh,PIM1; 1 µM,56% and 35%
same,%Inh,PIM2,0%
same,%Inh,PIM3; 1 µM,40% and 0%
same,%Inh,PIP5K1A; 1 µM,61% and 30%
same,%Inh,PIP5K1C; 1 µM,83% and 62%
same,%Inh,PIP5K2B; 1 µM,76% and 35%
same,%Inh,PIP5K2C; 1 µM,17% and 13%
same,%Inh,PKAC-alpha; 1 µM,99.3% and 98.8%
same,%Inh,PKAC-beta; 1 µM,99.2% and 98.3%
same,%Inh,PKMYT1; 1 µM,5% and 0%
same,%Inh,PKN1; 1 µM,44% and 19%
same,%Inh,PKN2; 1 µM,66% and 50%
same,%Inh,PLK1; 1 µM,6% and 2%
same,%Inh,PLK2; 1 µM,10% and 0%
same,%Inh,PLK3,0%
same,%Inh,PLK4; 1 µM,26% and 24%
same,%Inh,PRKCD; 1 µM,97.7% and 95.2%
same,%Inh,PRKCE; 1 µM,96.8% and 68%
same,%Inh,PRKCH; 1 µM,95% and 91%
